Assay results: PubChem BioAssay (NCATS)
Records with an inconclusive call do not appear. Active and inactive are the calls of the source. Calls follow the shape of the dose curve; as a rule, active = well fitted inhibition curve with a large enough effect; inconclusive = small, poorly fitted or top-dose-only effect; inactive = flat fitted curve, though single readings scatter.

What was measured:
Assay in all cases: qHTS profiling for inhibitors of Plasmodium falciparum proliferation (AID 504749); also: nearly all actives have a fitted effect of over 60% in size
CP262 = settings: P. falciparum in erythrocytes, SYBR Green DNA, 72 h; series mostly up to 28.7 µM
Procedure, shortened: (§1)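 Parasite proliferation within erythrocytes, 72 h exposure. Endpoint: SYBR Green I fluorescence after overnight lysis at room temperature. Controls: 0.29 uM artemisinin, DMSO.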

CP265 = settings: P. falciparum in erythrocytes, SYBR Green DNA, 72 h; series mostly up to 12.8 µM
Procedure, shortened: as §1

CP268 = settings: P. falciparum in erythrocytes, SYBR Green DNA, 72 h; series mostly up to 28.7 µM
Procedure, shortened: as §1

CP269 = settings: P. falciparum in erythrocytes, SYBR Green DNA, 72 h; series mostly up to 28.7 µM
Procedure, shortened: as §1

CP286 = settings: P. falciparum in erythrocytes, SYBR Green DNA, 72 h; series mostly up to 28.7 µM
Procedure, shortened: as §1

CP291 = settings: P. falciparum in erythrocytes, SYBR Green DNA, 72 h; series mostly up to 28.7 µM
Procedure, shortened: as §1

CP297 = settings: P. falciparum in erythrocytes, SYBR Green DNA, 72 h; series mostly up to 28.7 µM
Procedure, shortened: as §1

CP305 = settings: P. falciparum in erythrocytes, SYBR Green DNA, 72 h; series mostly up to 28.7 µM
Procedure, shortened: as §1

CP315 = settings: P. falciparum in erythrocytes, SYBR Green DNA, 72 h; series mostly up to 28.7 µM
Procedure, shortened: as §1

CP325 = settings: P. falciparum in erythrocytes, SYBR Green DNA, 72 h; series mostly up to 28.7 µM
Procedure, shortened: as §1

CP329 = settings: P. falciparum in erythrocytes, SYBR Green DNA, 72 h; series mostly up to 28.7 µM
Procedure, shortened: as §1

CP335 = settings: P. falciparum in erythrocytes, SYBR Green DNA, 72 h; series mostly up to 12.8 µM
Procedure, shortened: as §1

DFO2036 = settings: P. falciparum in erythrocytes, SYBR Green DNA, 72 h; series mostly up to 28.7 µM
Procedure, shortened: as §1

DIV14 = settings: P. falciparum in erythrocytes, SYBR Green DNA, 72 h; series mostly up to 28.7 µM
Procedure, shortened: as §1

DIV30 = settings: P. falciparum in erythrocytes, SYBR Green DNA, 72 h; series mostly up to 28.7 µM
Procedure, shortened: as §1

Dd2 = settings: P. falciparum in erythrocytes, SYBR Green DNA, 72 h; series mostly up to 28.7 µM
Procedure, shortened: as §1

ECU = settings: P. falciparum in erythrocytes, SYBR Green DNA, 72 h; series mostly up to 28.7 µM
Procedure, shortened: as §1

FAB9 = settings: P. falciparum in erythrocytes, SYBR Green DNA, 72 h; series mostly up to 28.7 µM
Procedure, shortened: as §1

GB4 = settings: P. falciparum in erythrocytes, SYBR Green DNA, 72 h; series mostly up to 28.7 µM
Procedure, shortened: as §1

HB3 = settings: P. falciparum in erythrocytes, SYBR Green DNA, 72 h; series mostly up to 28.7 µM
Procedure, shortened: as §1

ICS = settings: P. falciparum in erythrocytes, SYBR Green DNA, 72 h; series mostly up to 28.7 µM
Procedure, shortened: as §1

JCK = settings: P. falciparum in erythrocytes, SYBR Green DNA, 72 h; series mostly up to 28.7 µM
Procedure, shortened: as §1

N140 = settings: P. falciparum in erythrocytes, SYBR Green DNA, 72 h; series mostly up to 28.7 µM
Procedure, shortened: as §1

P93_24 = settings: P. falciparum in erythrocytes, SYBR Green DNA, 72 h; series mostly up to 28.7 µM
Procedure, shortened: as §1

P94_40 = settings: P. falciparum in erythrocytes, SYBR Green DNA, 72 h; series mostly up to 28.7 µM
Procedure, shortened: as §1

PAD = settings: P. falciparum in erythrocytes, SYBR Green DNA, 72 h; series mostly up to 28.7 µM
Procedure, shortened: as §1

PC26 = settings: P. falciparum in erythrocytes, SYBR Green DNA, 72 h; series mostly up to 28.7 µM
Procedure, shortened: as §1

TAB109 = settings: P. falciparum in erythrocytes, SYBR Green DNA, 72 h; series mostly up to 12.8 µM
Procedure, shortened: as §1

TAB113 = settings: P. falciparum in erythrocytes, SYBR Green DNA, 72 h; series mostly up to 28.7 µM
Procedure, shortened: as §1

TAB165 = settings: P. falciparum in erythrocytes, SYBR Green DNA, 72 h; series mostly up to 28.7 µM
Procedure, shortened: as §1

W2 = settings: P. falciparum in erythrocytes, SYBR Green DNA, 72 h; series mostly up to 12.8 µM
Procedure, shortened: as §1

Measured: Potency
Potency is read from the fitted curve at half-maximal effect.

O=[As]O[As]=O (stereo unspecified)
inactive: CP262
active: CP265 12.6 µM | CP268 15.1 µM | CP269 6.01 µM | CP286 8.91 µM | CP291 6.75 µM | CP297 9.53 µM | CP305 8.49 µM | CP315 13.5 µM | CP325 6.75 µM | CP329 15.1 µM | CP335 7.57 µM | DFO2036 12.6 µM | DIV14 6.01 µM | DIV30 8.49 µM | Dd2 7.94 µM | ECU 8.91 µM | FAB9 11.2 µM | GB4 8.49 µM | HB3 11.2 µM | ICS 7.08 µM | JCK 11.2 µM | N140 7.94 µM | P93_24 5.01 µM | P94_40 7.08 µM | PAD 8.91 µM | PC26 15.1 µM | TAB109 7.08 µM | TAB113 7.94 µM | TAB165 6.31 µM | W2 4.26 µM
